# Experimental data taken from PubChem BioAssay AID602124 (The Scripps Research Institute Molecular Screening Center, 2011).
# Out of some 1,300 compounds screened, about 630 (48%) were called active. Cut-off read from the data, not from the text of the source: active = inhibition above about 6.5%; inactive = the rest. So high a share suggests a set chosen from earlier hits. The sample as a whole holds a higher share of actives than the screen did.
# Target: Tyrosine-protein kinase ABL1 (Homo sapiens) + Ras and Rab interactor 1 (Homo sapiens) (UniProt P00519+Q13671)
# Sequence (P00519 whole entry, looked up): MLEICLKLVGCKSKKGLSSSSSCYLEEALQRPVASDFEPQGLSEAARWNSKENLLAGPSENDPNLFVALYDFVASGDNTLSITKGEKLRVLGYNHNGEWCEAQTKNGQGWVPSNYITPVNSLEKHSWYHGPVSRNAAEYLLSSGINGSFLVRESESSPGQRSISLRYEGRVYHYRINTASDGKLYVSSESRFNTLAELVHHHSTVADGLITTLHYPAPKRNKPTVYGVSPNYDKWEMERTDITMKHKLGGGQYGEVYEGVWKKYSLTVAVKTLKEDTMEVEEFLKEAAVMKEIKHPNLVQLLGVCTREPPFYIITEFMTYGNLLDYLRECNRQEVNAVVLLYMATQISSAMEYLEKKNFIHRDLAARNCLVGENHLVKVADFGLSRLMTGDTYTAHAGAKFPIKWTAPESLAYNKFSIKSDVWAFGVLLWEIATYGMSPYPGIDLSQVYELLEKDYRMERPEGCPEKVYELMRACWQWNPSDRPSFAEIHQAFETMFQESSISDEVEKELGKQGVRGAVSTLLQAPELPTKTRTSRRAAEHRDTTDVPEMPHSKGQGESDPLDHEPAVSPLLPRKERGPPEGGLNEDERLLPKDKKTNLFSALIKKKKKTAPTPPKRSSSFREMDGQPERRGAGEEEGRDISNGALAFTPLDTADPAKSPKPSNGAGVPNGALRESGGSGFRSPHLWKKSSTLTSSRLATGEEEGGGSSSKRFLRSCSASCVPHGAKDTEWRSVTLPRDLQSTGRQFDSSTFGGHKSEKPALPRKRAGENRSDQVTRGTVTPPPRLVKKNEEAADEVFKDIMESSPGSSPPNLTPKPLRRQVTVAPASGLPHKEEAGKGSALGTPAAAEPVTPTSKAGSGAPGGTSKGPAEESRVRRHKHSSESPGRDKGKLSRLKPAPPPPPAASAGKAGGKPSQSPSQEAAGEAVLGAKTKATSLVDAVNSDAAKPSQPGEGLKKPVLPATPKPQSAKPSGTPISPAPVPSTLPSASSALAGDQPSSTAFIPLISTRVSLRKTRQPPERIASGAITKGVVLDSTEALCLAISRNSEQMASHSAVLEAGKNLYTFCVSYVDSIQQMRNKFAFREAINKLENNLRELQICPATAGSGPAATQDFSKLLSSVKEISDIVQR
# Sequence (Q13671 whole entry, looked up): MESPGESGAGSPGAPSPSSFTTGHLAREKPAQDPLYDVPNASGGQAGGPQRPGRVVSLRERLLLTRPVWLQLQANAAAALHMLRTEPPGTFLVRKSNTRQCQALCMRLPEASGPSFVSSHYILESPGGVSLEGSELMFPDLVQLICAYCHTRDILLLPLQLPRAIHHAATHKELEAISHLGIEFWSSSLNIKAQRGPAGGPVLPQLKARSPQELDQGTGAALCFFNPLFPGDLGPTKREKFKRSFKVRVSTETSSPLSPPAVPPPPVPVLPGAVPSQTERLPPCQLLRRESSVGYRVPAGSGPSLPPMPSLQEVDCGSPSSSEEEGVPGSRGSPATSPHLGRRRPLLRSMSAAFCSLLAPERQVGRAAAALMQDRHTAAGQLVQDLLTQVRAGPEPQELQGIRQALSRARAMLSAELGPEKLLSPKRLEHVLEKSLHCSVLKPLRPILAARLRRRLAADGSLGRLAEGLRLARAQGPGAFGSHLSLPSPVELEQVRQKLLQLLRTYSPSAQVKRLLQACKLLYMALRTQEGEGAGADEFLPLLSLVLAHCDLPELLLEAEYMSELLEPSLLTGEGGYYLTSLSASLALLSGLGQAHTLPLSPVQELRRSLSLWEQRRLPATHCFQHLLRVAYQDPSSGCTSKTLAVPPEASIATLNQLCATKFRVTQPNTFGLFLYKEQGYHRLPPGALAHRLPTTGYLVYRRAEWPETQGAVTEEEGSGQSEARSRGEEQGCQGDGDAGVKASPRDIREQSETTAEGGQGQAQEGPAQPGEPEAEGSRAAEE
# Experiment: Rin1-Abl binding inhibitor retest, confirmation, biochemical, TR-FRET (AID 602124)
# Conditions: purified proteins, at 7.35 µM, stronger effect = higher value
row,SMILES,inhibition
1,CSCCC(c1nnnn1C(C)(C)C)N1CCC(n2c(=O)[nH]c3ccccc32)CC1 (stereo unspecified),16.5% (active)
